The list is not random: actives were taken first. Their share in the collection is about 4.1%.
LMP1 NFkB inh – EBV LMP1-driven NF-kappaB luciferase reporter inhibitors, primary screen, cell-based, luminescence, single point; AID 504558, 2011; LMP1-induced NF-kappaB luciferase reporter cells; 350,000 tested, 0.69% active; inhibition, % at 12.5 µM; in the data active means inhibition above about 41%; inconclusive means no clear call, values can overlap the other calls
Shn3 inh set2 – reduction of Shn3 3'UTR firefly luciferase signal, primary screen, Schnurri-3 inhibitor project, cell-based, Clone20 osteoblasts, set 2. Clone20 osteoblast Shn3 3'UTR firefly luciferase, 24 h. inhibition, % at 12.5 µM. 360,000 tested, 0.52% active;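 active means mean inhibition of at least 75% with every replicate also reaching 75%; inconclusive means mean inhibition at least 75% but some replicate below; inactive means mean inhibition below 75%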
Peg3 promoter – Peg3 promoter-driven luciferase inhibitors, primary screen, cell-based, HeLa, luciferase luminescence; HeLa PEG-Prom luciferase reporter, overnight; inhibition, % at 20 µM; 360,000 tested, 1.7% active; AID 588405, 2011;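 active means inhibition of at least 50% at 20 µM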
TWEAK-Fn14 inh – inhibitors of TWEAK-Fn14 signaling, primary screen, luciferase reporter cells, uHTS; AID 1159606, 2016; inhibition, % at 10 µM; TWEAK-stimulated Fn14 reporter cells, luciferase luminescence, 8 h; 360,000 tested, 2% active; in the data active means inhibition above about 50%
TROY NFkB inh – inhibitors of TROY-driven NF-kB signaling, primary screen, Q293 LMP1-TROYcd cells, NF-kB luciferase, uHTS | Q293 LMP1-TROYcd NF-kB luciferase reporter, 4 h | inhibition, % at 10 µM | 360,000 tested, 0.98% active | AID 1347056, 2019;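 active means compounds whose plate-normalised and pattern-corrected inhibition of the luciferase reporter signal at the single screening dose is 50% or more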
TRPM1 prom inh – inhibitors of MITF-dependent TRPM1 promoter reporter, primary screen, cell-based, SK-MEL-5, single point, luciferase | SK-MEL-5 TRPM1 promoter luciferase, 24 h | inhibition, % at 12.5 µM | 330,000 tested, 0.83% active | AID 488899, 2010;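 active means mean inhibition across replicates of 60% or more, whatever share of single replicates reaches that level; inconclusive means some that reach 60%, reason not given; inactive means mean inhibition across replicates below 60%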
Hits are given with their value; . = inactive; ? = inconclusive; / = no result given; ! = not active in a repeat.

SMILES	LMP1 NFkB inh	Shn3 inh set2	Peg3 promoter	TWEAK-Fn14 inh	TROY NFkB inh	TRPM1 prom inh
N#CC1(NC(=O)Cn2ncc(Cl)c(Cl)c2=O)CCCCC1	.	.	93	78	55	.
COc1ccc(S(=O)(=O)N2CCOC2CNC(=O)C(=O)NCCCN2CCOCC2)cc1OC (centres undefined)	.	.	.	.	.	.
O=[N+]([O-])c1cc(Cl)ccc1Oc1ccc(-c2nnco2)cc1	.	.	.	.	62	.
COc1ccc(NC(=O)C2CCN(S(=O)(=O)c3ccc4c(c3)NC(=O)C(C)S4)CC2)cc1 (centres undefined)	.	.	.	.	.	.
CCCOc1ccc(CNCCCOCC)cc1OC	.	.	.	.	.	.
COC(=O)c1cc(S(=O)(=O)Nc2cccc(OC)c2)cn1C	.	.	52	.	.	.
Cc1ccc2nc(NC(=S)NC(=O)c3cccs3)sc2c1	.	.	.	.	54.0	.
O=C(COc1ccccc1)N(Cc1ccccc1)c1nc(-c2ccccc2)cs1	.	.	.	.	.	.
O=C(COC(=O)c1ccc(O)cc1)NCCC1=CCCCC1	.	.	.	.	.	.
CN(Cc1ccccc1)C(=O)CN1C(=O)NC2(CCCc3sccc32)C1=O (centres undefined)	.	.	.	.	.	/
CN(CC(=O)Nc1ccc(F)cc1)C(=O)Cn1nnc(-c2ccccc2)n1	.	.	.	.	.	.
Cc1cc(C)c2cc(C#N)c(N3CCCN(C(=S)NCCCN(C)C)CC3)nc2c1	.	.	104.1	.	.	87.6
Cc1nc(NC(=O)/C=C/c2ccccc2)n[nH]1	.	.	92	86	.	?
N=c1c(C(=O)NCC2CCCO2)cc2c(=O)n3ccccc3nc2n1Cc1ccco1 (centres undefined)	.	.	.	.	.	.
CN(C[C@H](c1ccccc1)N(C[C@H](Cc1ccccc1)N(CCc1ccccc1)N=O)N=O)N=O	.	.	.	.	.	.
CCN(CC(=O)Nc1ccc(OC)cc1)CC(=O)N1CC(=O)Nc2ccccc21	.	.	.	.	.	.
CCOC(=O)c1nnc(-c2ccccc2)nc1Sc1ccccc1Cl	.	.	51	57	.	.
Cc1ccc(-c2nn3c(C)nnc3s2)cc1NC(=O)c1ccc(-c2cccc(Cl)c2)o1	.	.	.	.	.	.
CC(=O)c1c(C)oc2ccc(N(C(C)=O)S(=O)(=O)c3ccc(Cl)c([N+](=O)[O-])c3)cc12	.	.	104	.	88	65
O=S(=O)(c1ccc(Cl)nc1)N1CCCCC1	.	.	.	.	.	.
Cc1cn(-c2cc(C(=O)Nc3ccc(C)c(NC(=O)C(=O)c4c[nH]c5ccccc45)c3)cc(C(F)(F)F)c2)cn1	.	.	.	52!	.	.
O=C(CC(Nc1cccc(Cl)c1Cl)C(=O)O)c1ccccc1 (centres undefined)	.	.	.	.	.	.
Cc1ccc2nc(NC(=O)CCCc3nc4ccccc4s3)sc2c1	.	.	.	.	.	.
Cc1cc(OCC(=O)NCCN2CCOCC2)c2c(C)c(C)c(=O)oc2c1	.	.	.	.	.	.
CCc1nc(Nc2ccc3c(c2)OCO3)c2oc3ccccc3c2n1	.	.	.	50	.	.
SMILES	LMP1 NFkB inh	Shn3 inh set2	Peg3 promoter	TWEAK-Fn14 inh	TROY NFkB inh	TRPM1 prom inh
c1ccc(-c2nc(-c3cccs3)[nH]c2-c2ccccc2)cc1	.	.	.	52	.	.
CCCCCCCN1C(Nc2ccccc2)=NC[C@@H]1Cc1ccccc1	.	86.5	.	.	.	.
CC(=O)c1cccc(N(CC(=O)NC2CCCC2)C(=O)c2csnn2)c1	.	.	.	.	.	.
O=C(Nc1nc(-c2ccc(S(=O)(=O)N3CCCC3)cc2)cs1)c1cccs1	.	.	.	55	53	.
Cc1ccc(-c2nc(N/N=C/c3ccncc3)c3ccccc3n2)cc1	.	.	.	76	.	.
CCn1c2ccccc2c2cc(NC(=O)c3ccc(=O)oc3)ccc21	/	.	.	.	.	/
COC(=O)[C@]1(C)N[C@H](CN(C)C(=O)Nc2ccccc2)[C@@H]2C(=O)N(C)C(=O)[C@@H]21	.	.	.	.	.	.
Cc1nc(C)c(C(=O)Nc2ncc([N+](=O)[O-])s2)o1	49	.	.	85	.	.
CCN(CC)c1ccc(N)cc1	?	?	.	.	.	86
COc1ccc(NC(=O)c2cc(-c3cccc(OC)c3)on2)cc1	.	.	.	.	.	.
CCOCCc1nnc(NC(=O)CS(=O)(=O)c2ccc(C)cc2)s1	.	.	.	.	.	.
O=C(Nc1ccc(Br)cc1)c1cccc(S(=O)(=O)Nc2cnc3ccccc3c2)c1	.	.	.	51	.	.
COc1ccc(N(C(=O)c2cccnc2)S(=O)(=O)c2cc(OC)ccc2OC)cc1	.	.	.	.	.	.
Cc1cc(C(=O)COC(=O)c2ccc3c(c2)OCO3)c(C)n1Cc1cccs1	.	.	.	.	.	.
Cc1ccc2c(c1)sc1nc(=O)n(-c3ccc(Cl)c(Cl)c3)c(=O)n12	.	.	.	55.0	.	.
CC(C)NC(=O)c1ccc2c3n(nc2c1)-c1ccccc1CO3	.	.	.	58	.	.
Cc1ccc2nc(-c3ccccn3)oc2c1	.	.	.	53	.	.
Cc1ccc(S(=O)(=O)NCC(=O)N(CC(=O)NCC2CCCO2)Cc2ccco2)cc1 (centres undefined)	.	.	.	.	.	.
CC(CCc1ccccc1)NC(=O)COC(=O)c1ccc([N+](=O)[O-])cc1 (centres undefined)	.	.	.	.	.	.
N=c1n(CC(=O)c2cccc([N+](=O)[O-])c2)c2ccccc2n1Cc1ccccc1	.	.	58	.	.	.
Cc1nc(CSc2ccc(Br)cc2)cs1	.	.	.	.	.	.
